Bst PK mod: pyruvate kinase (B. stearothermophilus) modulation. actives 1.2% (n = 51,000). Potency, µM. purified pyruvate kinase, luminescence ATP production; ribose 5-phosphate activator present at AC10; in the data active = potency below about 11 µM; inconclusive = mostly about 12 µM to 25 µM;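 the screen sought inhibitors and activators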;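 also: scaled between full activation by ribose 5 phosphate and full inhibition by luteolin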
GBA mod: modulators of human glucocerebrosidase | purified enzyme, resorufin glucoside fluorescence (screen aimed at inhibitors), 20 min | Potency, µM | AID 360 | actives 1.1% (n = 48,000); in the data active = potency below about 15 µM; inconclusive = mostly about 16 µM to 33 µM;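 also: the screen sought inhibitors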
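Compounds titrated against 0.2 nM normal enzyme, 30 uM resorufin beta-D-glucopyranoside substrate, citrate/phosphate buffer with taurocholate and tween-20, pH 5.9. Reaction ran 20 min at room temperature; fluorescence (Ex 548/Em 600) gave AC50.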
TSHR agonist: agonists of human thyroid stimulating hormone receptor; P16473; Potency, µM (highest dose often 57.1 µM), for the others: at the top dose activation, most hits filed as activators; HEK293-CNG-TSHR cells (CNG channel as cAMP sensor), membrane potential dye, cAMP; actives 0.48% (n = 73,000); AID 926; active = well fitted activation curve with a large enough effect in the main read-out, with a control signal flat, not every such curve was filed as active; inconclusive = small, poorly fitted or top-dose-only effect, or a change in a side signal; inactive = no such curve, though single readings can be large or run the other way; % of control where 0% means no effect;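 also: the control signal comes from parental cells without the receptor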
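HEK 293 cells stably expressing TSHR and a modified CNG channel, with CNG-only parental cells as counterscreen, were preloaded 60 min at room temperature with membrane potential dye containing 100 uM RO 20-1724. Compound exposure was 30 min, and depolarization was read as fluorescence at 590 nm.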
Luciferase inh: inhibitors of firefly luciferase; Potency, µM (highest dose often 57.1 µM), without a hit: at the top dose activity change, negative = inhibition, usual class: inhibitors; actives 2.2% (n = 72,000); P08659; purified firefly luciferase, luminescence, 8 min; also: % is scaled to controls: 0 for no effect and ±100 for the full control effect; nearly all actives have a fitted effect of over 40% in size
Target sequence (P08659 whole entry, looked up): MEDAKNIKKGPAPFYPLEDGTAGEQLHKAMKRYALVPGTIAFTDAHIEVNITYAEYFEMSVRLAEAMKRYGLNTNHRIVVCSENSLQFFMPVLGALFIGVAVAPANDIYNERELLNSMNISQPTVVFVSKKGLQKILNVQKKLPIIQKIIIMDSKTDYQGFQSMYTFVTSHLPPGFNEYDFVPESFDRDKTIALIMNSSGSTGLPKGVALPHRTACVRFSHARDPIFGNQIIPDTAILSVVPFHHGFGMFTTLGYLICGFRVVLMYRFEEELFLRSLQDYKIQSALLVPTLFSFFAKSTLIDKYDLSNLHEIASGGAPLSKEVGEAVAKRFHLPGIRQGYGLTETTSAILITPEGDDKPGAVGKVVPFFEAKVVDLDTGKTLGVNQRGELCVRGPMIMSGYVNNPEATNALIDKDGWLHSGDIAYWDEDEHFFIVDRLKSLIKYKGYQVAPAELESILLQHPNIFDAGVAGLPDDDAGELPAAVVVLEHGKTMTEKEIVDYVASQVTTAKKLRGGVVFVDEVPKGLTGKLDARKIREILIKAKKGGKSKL
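Titration-based qHTS; buffer 50 mM imidazole pH 7.2, 50 mM KCl, 7 mM MgCl2, 10 uM ATP, 0.01% Tween 20, 0.05% BSA; luciferase/luciferin detector mix added after compound; 8 min, ambient; luminescence.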
HEK293 cAMP cs: parental HEK293 cAMP activation (counter-screen). Potency, µM (top dose mostly 57.1 µM), for inactives: top-dose activation, usual class: activators. AID 938. actives 2.5% (n = 73,000). parental HEK293 CNG cAMP sensor, membrane potential fluorescence; also: % of control where 0% means no effect; nearly all actives have a fitted effect of over 55% in size
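Parental HEK 293 cells stably expressing a cAMP-gated CNG channel were loaded with membrane potential dye containing 100 uM RO 20-1724 for 60 min. Compound added for 30 min; depolarization read as fluorescence intensity at 590 nm.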
ERK AVP block: inhibitors of vasopressin-stimulated ERK signaling pathway. HEK293-V1b, vasopressin-stimulated pERK AlphaScreen. Potency, µM (highest dose often 57.5 µM), inactives show top-dose activity, negative = inhibition, hits mostly inhibitors. actives 0.99% (n = 72,000). AID 995; also: % is scaled to controls: 0 for no effect and ±100 for the full control effect; nearly all actives have a fitted effect of over 55% in size
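Overnight-seeded V1b-HEK293 cells in 1% FBS got compound, then vasopressin (25 nM final, 5 min, 37C), then lysis buffer. AlphaScreen detection of phospho-ERK; activity normalized to basal and full-stimulation controls.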
An asterisk follows results filed as active; i = inactive; ? = inconclusive; . = no result shown; ! = repeats disagree; [ ] = another dose, or the depositor's remark. Rows were chosen to be rich in hits. Some 6.1% of all compounds tested hit in one or more screens of this group. Unless noted, calls follow the shape of the dose curve; as a rule, active = well fitted curve in the direction sought with a large enough effect; inconclusive = small, poorly fitted or top-dose-only effect, or another doubt; inactive = no such curve, though single readings can be large; an effect the other way counts as inactive or inconclusive. Potency is read from the fitted curve at half-maximal effect.

SMILES	Bst PK mod	GBA mod	TSHR agonist	Luciferase inh	HEK293 cAMP cs	ERK AVP block
Cc1ccc(C)c(OCC(=O)Nc2ccc3c(c2)OCO3)c1	>57	.	?	-16%	?	-12%
CCCNC(=O)c1cc(-c2ccc(OC)cc2)on1	>57	>77	5%	7.9µM*	8%	6%
c1ccc2c(c1)NC(c1ccncc1)n1c-2nc2ccccc21 (stereo not given)	i	.	.	-29%[25.5 µM]	.	.
Cn1c(=O)c2[nH]c(CCCCC(=O)O)nc2n(C)c1=O	.	.	5%[11.4 µM]	0%[11.4 µM]	3%[11.4 µM]	14%[11.5 µM]
Cc1ccc(-c2cc3c(nn2)-c2ccccc2C3=O)cc1	.	.	.	0.25µM*	7%[11.4 µM]	?
O[C@@H](c1cc([C@@]23C[C@H]4CC[C@@H]2C[C@H](C4)C3)nc2c(Cl)cc(Cl)cc12)[C@@H]1CCCCN1	.	.	-5%[11.4 µM]	4%[11.4 µM]	-8%[11.4 µM]	5%[11.5 µM]
CCCCCCN	.	.	2%	.	28%	-10%
N#CC(C#N)=c1ccc2c(c1)N1C3=C(CCCC3)CC3CCCCC31N=2 (stereo not given)	.	.	?	-1%	-87%	2.5µM*
COc1ccc(-n2c(=O)c(-c3ccc(F)cc3)nc3cnc(OC)nc32)cc1	.	.	-1%	1%[11.4 µM]	6%	-12%
CCC1=C2CC[C@H]3C(=O)N(CC(=O)OC)C(=O)[C@H]3[C@H]2[C@@]2(C)C(=O)N(Cc3ccccc3)C(=O)N2C1=O	.	.	.	.	.	1%
Cc1ccc(OCC(=O)N2CCCCC2)c(Br)c1	>57	>77	?	-1%	?	9%
O=C(CN1CCCN(Cc2ccc(F)cc2Cl)C1=O)NCc1ccccc1	>57	>77	25µM*	0%	9%	14%
CCCC[C@@H]1C[C@H]1C(NC(=O)c1ccccc1)c1ccc(C(F)(F)F)cc1 (stereo not given in full)	.	.	?	.	3.2µM*	-6%
COc1ccc(NC(=O)CN2c3cccc4cccc(c34)S2(=O)=O)cc1	1.4*	>77	0%	0%	-6%	18%
CCc1c2c(nc3cccc(C(C)C)c13)-c1cccc(=O)n1C2	.	.	19%	.	19%	-5%
CC(C)c1cc(Nc2cccc(O)c2)cc(C(C)C)c1O	.	.	11%	-5%	-5%	32µM*
CC(C)CC1OCCC=CC1C (stereo not given)	.	.	-8%[11.4 µM]	.	-2%[11.4 µM]	32%[11.5 µM]
OC(c1ccc2c(c1)OCO2)c1nccc2ccccc12 (stereo not given)	.	.	16%	6%	16%	-3%
C[N+](C)(C)c1ncnc2c1ncn2[C@@H]1C[C@H](O)[C@@H](CO)O1	.	.	5%[11.4 µM]	3%[11.4 µM]	6%[11.4 µM]	-11%[11.5 µM]
NCCOC[C@H](N)C(=O)O	.	.	0%[11.4 µM]	0%[11.4 µM]	4%[11.4 µM]	8%[11.5 µM]
Oc1ccccc1-c1cc(C(F)(F)F)[nH]n1	>57	>77	-23%	0%	-9%	?
O=C(NCCN1CCOCC1)c1cc(-c2ccc(O)cc2)on1	.	.	-2%	1%	4%	-18%
C[C@@H](C(=O)Nc1ccc2ccccc2c1)[C@H]1C[C@]1(C)[C@H](NC(=O)Oc1ccc(F)cc1)c1ccccc1	.	.	0%	.	5%	-11%
Cc1ccc2nc3ccc(N4CCN(C)CC4)nn3c(=O)c2c1	.	.	5%[11.4 µM]	7.9µM*	4%	-4%
CC1(C)[C@@H]2CC[C@]1(CC(=O)O)[C@H](Cl)C2	.	.	6%[11.4 µM]	2%[11.4 µM]	-10%[11.4 µM]	7%[11.5 µM]
SMILES	Bst PK mod	GBA mod	TSHR agonist	Luciferase inh	HEK293 cAMP cs	ERK AVP block
Cc1ccc2c(CC(=O)N3CCc4ccccc43)coc2c1	>57	>77	?	20µM*	?	20%
COCC(=O)NCCNc1nc2ccc(C)cc2cc1C	.	2.8*	4%	-3%	14%	1%
Cc1nn(-c2ccccc2C(=O)O)c(=O)c2ccccc12	>57	>77	10µM*	1%	-3%	-14%
CCN1CCC[C@@H]1CNC(=O)c1c(O)c(Cl)cc(Cl)c1OC	.	.	5%	1%	-6%	-2%
CC1(C)CC[C@]2(C(=O)O)CC[C@]3(C)C(=CCC4[C@@]5(C)CC[C@H](O)C(C)(C)[C@@H]5CC[C@]43C)C2C1 (stereo not given in full)	.	.	.	.	.	12%
Cc1noc(C)c1C(=O)N1CCC2(CCCN(C(=O)Nc3ccccc3)C2)CC1	.	.	4%	1%[11.4 µM]	25%	31%
CC(=O)c1ccsc1B(O)O	.	.	4%	.	4%	-19%
C=C[C@@]1(C)C=C2CC[C@@H]3[C@](C)(CCC[C@@]3(C)C(=O)O)[C@H]2CC1	.	.	-14%	4%[11.4 µM]	-22%	.
COc1ccccc1CNc1ccc(N2CCCCC2)cc1	>57	?	?	-14%	?	16µM*
Cc1ccc(S(=O)(=O)c2c(C)nn(C(C)(C)C)c2OC(=O)c2ccc(Br)o2)cc1	>57	13*	4%	-1%	3%	10%
CCCn1c(NC(=O)c2cccc(S(=O)(=O)N3CCCC3)c2)nc2ccccc21	>57	.	?	2%	16µM*	?
C#CCCCO/N=C1/C[C@@H](O)[C@@H](O)[C@@H]2[C@H]3C(=O)N(c4ccc(F)cc4F)C(=O)[C@@H]3CC[C@H]12	.	.	-2%[11.4 µM]	0%[11.4 µM]	-4%[11.4 µM]	3%[11.5 µM]
NC(=O)c1cc(-c2ccccc2)nc(N2CCOCC2)n1	4*	>77	3%[11.4 µM]	2%	-5%	-22%
CCCn1c(-c2ccc(F)cc2)nc2c(NCCCN(CC)CC)nc(C)nc21	.	.	?	.	?	-4%
Cc1ccccc1OCc1nc2ccccc2c(=O)n1/N=C/c1ccco1	>57	>77	?	-20%	16µM*	20%
Cc1ccc(C2CCN(C(=O)Nc3ccccc3)C2)cc1 (stereo not given)	.	>77	?	25µM*	?	17%
CCOC(=O)N1CCN(Cc2cc(=O)oc3ccc4ccccc4c23)CC1	>57	.	?	1%	25µM*	-3%
N#Cc1c(C(F)(F)F)cc(-c2ccco2)nc1SCc1ccccn1	>57	>77	?	0%	32µM*	2%
Cn1nnc(NC(=O)c2ccccc2F)n1	.	.	10%	-12%	4%	-18%
O=C(Cn1cccc1)Nc1ccc(OC(F)(F)F)cc1	>57	15*	0%	-4%	2%	24%
COc1cc(/C=C/C(=O)CC(=O)/C=C/c2ccc(O)c(OC)c2)ccc1O	.	.	?	-15%[25.5 µM]	-19%	32µM*
COc1ccc(NC(=O)C2CCC(=O)N2S(=O)(=O)c2ccc(C)cc2)c(OC)c1 (stereo not given)	11*	>77	2%	-1%	-2%	-7%
COc1ccc(-n2nc3cc(C)c(N)c(Br)c3n2)cc1	3.4*	?	-11%	4µM*	-4%	32µM*
CC(C)(C)Cc1nc(-c2ccccn2)no1	>57	>77	2%	-3%	5%	-3%
Cc1cc(C(=O)OCc2nnc(-c3ccccc3)o2)c(C)n1-c1ccccc1	>57	>77	?	-3%	13µM*	5%

High-throughput results (PubChem BioAssay)
